High-throughput results (PubChem)
Tb PFK block = qHTS Assay to Find Inhibitors of T. brucei phosphofructokinase. ATP-dependent 6-phosphofructokinase (Trypanosoma brucei brucei), O15648. T. brucei PFK, ADP-Glo luminescence. Potency, µM (titrated, usually from 57.5 µM), for inactives: at the top dose activity, negative = inhibition, actives largely listed as inhibitors. hit rate 0.17% among 330,000;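 note: 0% = uninhibited 1x PFK enzyme wells and -100% = no-enzyme wells; nearly all actives have a fitted effect of over 60% in size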
Target sequence (O15648 whole entry, looked up): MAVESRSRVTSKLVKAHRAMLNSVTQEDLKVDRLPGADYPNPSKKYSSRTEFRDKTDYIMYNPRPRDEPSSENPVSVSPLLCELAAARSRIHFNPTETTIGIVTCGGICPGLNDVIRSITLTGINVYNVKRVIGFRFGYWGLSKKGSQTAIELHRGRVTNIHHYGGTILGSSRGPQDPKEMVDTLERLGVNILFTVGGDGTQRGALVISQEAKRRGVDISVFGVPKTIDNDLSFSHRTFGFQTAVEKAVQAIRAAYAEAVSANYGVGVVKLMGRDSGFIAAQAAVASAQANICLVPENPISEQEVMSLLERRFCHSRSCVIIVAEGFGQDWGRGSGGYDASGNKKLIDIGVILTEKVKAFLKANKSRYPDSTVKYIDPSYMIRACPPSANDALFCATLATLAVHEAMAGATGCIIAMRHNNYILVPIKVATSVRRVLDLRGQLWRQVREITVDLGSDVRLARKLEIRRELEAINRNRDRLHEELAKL
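Activity is normalized to no-enzyme wells (full inhibition) and 1.25 nM enzyme wells (no inhibition). Reaction: 0.5 mM F6P, 0.1 mM ATP, 45 min RT, ADP-Glo luminescence; concentration-response curves fitted and classed by quality.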
USP2a inh = qHTS Assay for Inhibitors of Ubiquitin-specific Protease USP2a Using CHOP2 as the Reporter; hit rate 0.01% among 330,000; Potency, µM (doses to about 38.3 µM), without a hit: at the highest dose activity change, negative = inhibition, usual class: inhibitors; AID 463254, 2010; USP2 core, Ub-CHOP2 coupled fluorogenic reporter, 485/531; Ubiquitin carboxyl-terminal hydrolase 2 (Homo sapiens), O75604;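 note: plate controls were DMSO wells for no effect and full inhibition by NEM control for full effect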
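USP2 core (10nM final) preincubated 30min RT with compound in 20mM Tris-HCl pH 8.0, 2mM CaCl2, 2mM beta-mercaptoethanol, 0.05% CHAPS; 25nM Ub-CHOP2 plus 25nM reporter substrate added, fluorescence (Ex485/Em531) read after 60min.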
GLS inh = qHTS for Inhibitors of Glutaminase (GLS). GLS enzymatic activity, qHTS titration. Potency, µM (highest dose often 45.5 µM), without a hit: top-dose activity change, negative = inhibition, usual class: inhibitors. hit rate 0.21% among 410,000. AID 624170, 2012; note: % is set by controls: 0 for no effect and ±100 for the full control effect
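hKGA in 45 mM KH2PO4 (pH 8.2), 0.02% Tween-20 with compound, then 1mM L-Glutamine (stock as added) plus glutamate oxidase/HRP/Amplex red coupling mix. Fluorescence read initially and after 30 min at RT; signal change reflects glutamate formation.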
p53 reactivation = qHTS assay for re-activators of p53 using a Luc reporter | H1299 p53-A138V BP100-luciferase reporter, luminescence, 24 h | Potency, µM (top dose mostly 92.2 µM), for the others: at the top dose activity change, positive = activation, usual class: activators | hit rate 0.063% among 320,000; note: % of control where 0% means no effect; nearly all actives have a fitted effect of over 45% in size
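H1299 (p53-null), stable ts p53-A138V + BP100-Luc; 1000 cells/well, Opti-MEM/10% FBS; cpd 4 pt, 1:5; 24 h, 37 deg C, 5% CO2; detection reagent 10 min RT; luminescence.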
Starred values were filed as active, the others as inactive; ? = inconclusive; . = no result shown; ! = not active in a repeat; [ ] = another dose, or the depositor's remark. Shown are actives, neighbours in structure and some others; about 0.39% of the full set was active somewhere. Calls come from the whole dose curve; as a rule, active = well fitted curve in the direction sought with a large enough effect; inconclusive = small, poorly fitted or top-dose-only effect, or another doubt; inactive = no such curve, though single readings can be large; an effect the other way counts as inactive or inconclusive. Potency is the fitted concentration of half-maximal effect.

SMILES | Tb PFK block | USP2a inh | GLS inh | p53 reactivation
CC(=O)c1c(C)oc2ccc(NS(=O)(=O)c3ccc(C)cc3)cc12 | 1% | 1% | -8% | 5%
Cc1ccc(OCc2cc(C(=O)N3CC4C[C@@H]5CC3C[C@H](C4)C5)no2)cc1C | 1% | 1% | 9% | 28µM*
CN(C)c1cccc(C(=O)NNC(=O)CN2C(=O)C3CC=CCC3C2=O)c1 (stereo not given) | 4% | 0% | 27% | 45µM*
COc1ccc(/C=C2\CCn3c2nc2cc(C(=O)O)ccc2c3=O)cc1O | 6% | 1% | 6.3µM* | -1%
COc1ccc(/C=C/C(=O)c2ccc([N+](=O)[O-])o2)cc1 | -2% | 0% | -6% | -16%
Cc1cccc(C)c1NC(=O)c1c(C)oc2c1C1=NCCN1C=N2 | . | . | -5% | .
CSc1nc(O)c(/C=C2\C=Nc3ccccc32)[nH]1 | 7% | 2% | 13% | ?
COc1ccc(C2=CC(=O)C=CC2=O)cc1 | 6.7µM* | 10% | . | -14%
O=C(O)c1ccc(/C=C2\SC(=S)N(Nc3ccccc3)C2=O)cc1 | -2% | 9% | -12% | 11%
COc1ccccc1CN1C(=O)c2ccncc2C1=O | 0% | 2% | -5% | -4%
C#CCOCCOCCOCCNc1nc(N2CCN(C(=O)CCCCCCCCCCNC(=O)[C@H]([C@@H](C)CC)n3cc(CCCCN=C(N)N)nn3)CC2)nc(N2CCN(C(=O)CCCCCCCCCCNC(=O)[C@H](CCCCN)n3cc(C)nn3)CC2)n1 | 23% | ? | 16µM* | -1%
Cc1ccc(-c2cc(C(=O)Nc3c(C)n(C)n(-c4ccccc4)c3=O)no2)cc1 | 0% | 0% | -5% | -3%
Cc1ccc(S(=O)(=O)Nc2nc(CN3CCOCC3)nc3sc(C(=O)O)c(C)c23)cc1 | . | . | 18µM* | .
Cc1cc(=O)oc2c(C)c(OCC(=O)N3CCN(c4ccccc4)CC3)ccc12 | -2% | -2% | 1% | -17%
CCCC1Nc2ccc(C(=O)O)cc2C2C=CCC12 (stereo not given) | ? | 6% | 10µM* | -14%
CCOC(=O)C1CCCN(C(=O)c2cc(-c3ccco3)nc3ccccc23)C1 (stereo not given) | -12% | ? | 13µM* | -8%
COc1cccc(/C=N/n2c(C3CCCCC3)n[nH]c2=S)c1OC | 2% | 0% | ? | -9%
COc1ccc2nc(N3C(=O)C(O)=C(C(=O)c4ccco4)C3c3ccc(C)o3)sc2c1 (stereo not given) | -1% | -1% | 10µM* | 4%
c1ccc(Cn2nnnc2C(c2ccncc2)N2CCOCC2)cc1 (stereo not given) | -7% | 5% | 1% | -1%
Cc1cc(C)c(NC(=O)CSC2=Nc3ccccc3C3=NC(CC(=O)NCc4cccs4)C(=O)N23)c(C)c1 (stereo not given) | . | . | 11µM* | .
CC1(C)C(/C=C/C=C/C=C/C=C2\N(CCCCS(=O)(=O)O)c3ccc4ccccc4c3C2(C)C)=[N+](CCCCS(=O)(=O)[O-])c2ccc3ccccc3c21 | . | . | 6.3µM* | .
CCCn1c(N)c(N2CCCCC2)c(=O)n(CC(=O)Nc2ccc(C(C)=O)cc2)c1=O | 6% | 8% | 4.5µM* | 1%
CNc1oc(/C=C/c2cc(OC)c(OC)c(OC)c2)nc1C#N | . | . | 1% | .
O=P(O)(O)OP(=O)(O)O | . | . | -10% | .
CCc1nn(C(C)C(=O)N2CCN(c3cccc(C(F)(F)F)c3)CC2)c(=O)c2cc3occc3n12 (stereo not given) | . | . | 1% | .
SMILES | Tb PFK block | USP2a inh | GLS inh | p53 reactivation
COc1ccc(C)cc1NC(=O)CSc1nc(=O)n(Cc2ccccn2)c2c1CCC2 | . | . | -14% | .
CCc1c(C(=O)Nc2ccccc2)c(C)[nH]c(=S)c1C#N | -8% | 1% | 11µM* | 2%
O=C(N/N=C/c1ccccc1O)C1CC(=O)N(c2ccc(Cl)cc2)C1 (stereo not given) | -1% | -1% | 22% | 32µM*
O=C1CCCN1CCCNC(=S)Nc1ccccc1 | 0% | 1% | -12% | 9%
CCN(CC)C(=O)CC(c1cc(OC)c(OC)c(OC)c1)c1c(OC)cc(OC)c2c(-c3ccccc3)cc(=O)oc12 (stereo not given) | -7% | 1% | 11µM* | -1%
COc1cc(/C=N/NC(=O)C(=O)N2CCCCCC2)ccc1O | -17% | -2% | 8.9µM* | ?
Nc1ccc(O)c(C(=O)O)c1 | . | . | 16µM* | .
O=C1/C(=C/C=C/c2ccco2)SC(=S)N1NS(=O)(=O)c1ccccc1 | -29% | ? | 16µM* | 2%
COc1ccc(CCNC(=O)c2ccc3c(c2)c(C)c(C)n3Cc2ccc(F)cc2)c(OC)c1OC | . | . | -8% | .
CCN(CC)c1ccc(NC(=O)CCCN2C(=O)C(c3ccccc3)Oc3cccnc32)c(C)c1 (stereo not given) | . | . | -9% | .
Cc1cc(C(=O)NNS(=O)(=O)c2cc(C(=O)O)ccc2Cl)c(C)n1-c1ccccc1 | 0% | 1% | 20µM* | 0%
Clc1ccc(-c2c[n+](Cc3ccc(Cl)c(Cl)c3)c3n2CCC3)cc1 | 12µM* | 5% | . | -7%
Cc1[nH]c(=S)c(C#N)c(C)c1C(=O)Nc1ccccc1 | -15% | 0% | ? | 0%
CCCCN(C)CCCNC(=O)c1ccc2nc(N3CCCCC3)sc2c1 | . | . | 3% | .
COc1cc(C(=O)OC(COCCC(C)C)CN2CCOCC2)cc(OC)c1OC (stereo not given) | . | . | -3% | .
Cc1cc(=O)oc2c(C)c(OCC(=O)N3CCN(c4cccc(Cl)c4)CC3)ccc12 | 21µM* | 1% | 3% | -11%
Cc1ccc(CCNC(=O)C(CC(C)C)NS(=O)(=O)c2ccc3c(c2)oc(=O)n3C)cc1 (stereo not given) | . | . | -2% | .
O=NN(CCCl)C(=O)NC1CCCCC1 | . | . | 4% | .
COCCNC(=O)c1ccc(-c2csc(C)n2)cc1 | -6% | 2% | -1% | 19%
CC(=O)Nc1ccc(S(=O)(=O)Oc2cccc(/C=C3\SC(N)=NC3=O)c2)cc1 | 2% | 3% | 18µM* | 12%
Cc1ccc(CN2CC(C(=O)N3CCN(c4ccccc4O)CC3)CC2=O)cc1 (stereo not given) | -8% | -1% | 7.1µM* | 4%
Cc1oc2ncn(CC(C)C)c(=O)c2c1C(=O)Nc1cc(F)ccc1F | . | . | -13% | .
Cc1ccc(-n2ncc3ccccc3c2=O)cc1Cl | 3% | 3% | 0% | 6%
C#CCOCCOCCOCCNc1nc(N2CCN(C(=O)CCCCCCCCCCNC(=O)[C@H]([C@@H](C)CC)n3cc(CCCCCN)nn3)CC2)nc(N2CCN(C(=O)CCCCCCCCCCNC(=O)[C@@H]([C@H](C)CC)n3cc(CCCCCN)nn3)CC2)n1 | ? | 5µM* | . | -28%
O=C(Nc1ccc2c(c1)OCCO2)c1c(F)cccc1F | -2% | 4% | -14% | 22µM*
CCOC(=O)c1ccccc1NC(=O)Cn1c(=O)n(-c2cccc(C)c2)c(=O)c2c1c1cc(C)ccc1n2C | . | . | 2% | .
Cc1cc(-c2ccc(N=Nc3ccc4c(S(=O)(=O)O)cc(S(=O)(=O)O)c(N)c4c3O)c(C)c2)ccc1N=Nc1ccc2c(S(=O)(=O)O)cc(S(=O)(=O)O)c(N)c2c1O | . | . | 14µM*! | .
